# Screens: PubChem BioAssay, several laboratories
# Rev-erbA mod: Rev-erb alpha (human) modulation. activity, % at 10 µM. AID 1259318. actives 0.79% (n = 370,000). Rev-erbα–FITC-DNA binding, fluorescence polarization, 90 min;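 active = activity above about 14%, limit read from the data; passing the limit was not always enough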;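 also: 0% = DMSO wells with 35 nM protein and 100% = DMSO wells with 750 nM protein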
# Target sequence (P20393 whole entry, looked up): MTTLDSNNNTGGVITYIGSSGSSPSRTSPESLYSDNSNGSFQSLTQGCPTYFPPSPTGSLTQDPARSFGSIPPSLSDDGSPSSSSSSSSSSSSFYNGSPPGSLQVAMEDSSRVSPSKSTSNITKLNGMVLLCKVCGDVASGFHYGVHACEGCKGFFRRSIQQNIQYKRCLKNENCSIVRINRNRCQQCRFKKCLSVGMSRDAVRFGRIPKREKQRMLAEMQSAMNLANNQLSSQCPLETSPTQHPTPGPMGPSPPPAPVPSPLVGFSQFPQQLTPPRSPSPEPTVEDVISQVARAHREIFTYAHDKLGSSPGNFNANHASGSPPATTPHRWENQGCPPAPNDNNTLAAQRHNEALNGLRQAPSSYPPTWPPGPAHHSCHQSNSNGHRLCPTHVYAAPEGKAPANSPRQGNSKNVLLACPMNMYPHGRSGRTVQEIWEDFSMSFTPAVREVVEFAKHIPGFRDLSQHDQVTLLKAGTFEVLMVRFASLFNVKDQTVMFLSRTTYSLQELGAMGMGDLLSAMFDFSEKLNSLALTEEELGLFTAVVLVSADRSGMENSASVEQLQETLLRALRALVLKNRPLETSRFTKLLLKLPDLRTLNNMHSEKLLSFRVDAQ
# PG9 Ab binder: binds the HIV-1 gp120 antibody PG9; TR-FRET gp120-PG9 antibody binding; inhibition, % at 6.7 µM; actives 0.43% (n = 360,000); in the data active = inhibition above about 8.5%
# PKA-R2B act: activators of human PKA-R2B complex. AID 504700. actives 0.079% (n = 340,000). activation, % at 11.4 µM. PKA-R2B holoenzyme dissociation, Cy5-IP20 fluorescence polarization; R2B truncated from residue 108, S112A mutant; 0% DMSO only, 100% 113 µM cGMP;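 active = activation above a cutoff set at the mean over all compounds plus 3 SD, cut at about 18% in these data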;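 also: higher means more holoenzyme dissociation and a rise in polarization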
# PKA-R1A act: PKA-R1A complex activation. AID 504707. actives 0.083% (n = 340,000). activation, % at 11.4 µM. PKA-R1A dissociation, Cy5-IP20 fluorescence polarization; scaled: DMSO 0%, 113 µM cGMP 100%;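 active = percent activation above the mean of all tested compounds plus 3 SD, cut at about 19% in these data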;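 also: higher means more PKAc released from R1A so a rise in polarization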
# Rev-erbA confirm: Rev-erb alpha (human) modulation, hit confirmation; shares compounds with Rev-erbA mod; Rev-erb alpha FITC-DNA binding, fluorescence polarization, 90 min; activation, % at 25 µM; actives 61% (n = 3,000);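 active = activation at or above a set limit, or at least 3 SD above the negative control mean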;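 also: 0% = 35 nM protein with DMSO and 100% = 750 nM protein high control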
# RORg DNA counter: RORgamma DNA-binding activity, dose-response counter-screen; shares compounds with Rev-erbA mod; IC50, µM; purified RORgamma protein-FITC-DNA binding, fluorescence polarization; AID 1259320; actives 8% (n = 910);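 active = Compounds whose fitted half-maximal concentration for disrupting protein-DNA binding is below 10 micromolar; the record names Rev-erb in its text, so the target is in doubt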
# Starred values were filed as active, the others as inactive; i = inactive; . = no result shown. The list is not random: actives were taken first. Their share in the collection is about 1.2%.
SMILES,Rev-erbA mod,PG9 Ab binder,PKA-R2B act,PKA-R1A act,Rev-erbA confirm,others
Cc1occc1-c1nnc(SCC(=O)NCc2ccc(Cl)cc2)n1-c1ccccc1,-3,.,.,.,.,
Cc1ccc(-n2c(SCC(=O)c3ccccc3Cl)nnc2-c2cnccn2)cc1,0,.,.,.,.,
Cc1cc2cccc(C)c2nc1SCC(=O)NNC(=O)c1ccco1,5,1,-1,-8,.,
CCOc1ccccc1N=Cc1c(O)c2ccccc2oc1=O,36*,2,7,7,10,
N#C/C(=C/c1ccc(N2CCCCC2)o1)C(=O)Nc1ccc2ccccc2c1,67*,-1,-4,-2,25*,
Cn1nnnc1-c1cc(Br)ccc1NC(=O)c1ccccc1,72*,-2,2,-3,46*,RORg DNA counter=>40
COC(=O)[C@H](CC(C)C)N(CCc1cn(Cc2ccc(C)cc2)nn1)S(=O)(=O)c1ccccc1Br,4,.,.,.,.,
Cc1ccc(OCC(=O)NNC(=O)C2CCN(c3ncccn3)CC2)cc1,2,-1,11,-3,.,
Nc1ccc2c3c(cccc13)C(=O)N(c1ccccc1)C2=O,92*,-5,-8,-7,80*,RORg DNA counter=>40
O=[N+]([O-])c1ccc(Nc2ccccc2)c2nonc12,19,-5,2,7,.,
CC(C)[C@H](N)C(=O)O,-7,.,.,.,.,
O=[N+]([O-])c1ccc(N2CCCCC2)s1,23*,-3,-2,-7,18*,
COc1ccc(/C=C/c2cc(O)cc(OC3OC(CO)C(O)C(O)C3O)c2)cc1 (stereo not given),0,-1,6,3,.,
OC(c1cc(F)cc(Cl)c1)c1ncc(-c2ccc3ccccc3c2)[nH]1 (stereo not given),14*,0,.,.,-4,
C=CCSc1nc(N)c(C#N)c(-c2ccccc2)c1C#N,50*,4,4,0,32*,RORg DNA counter=>40
COc1cc(-c2noc(-c3cccc(Cl)c3)n2)cc(OC)c1OC,74*,4,3,3,123*,
CCCN(CCC)Cc1c(C(=O)N/N=C/c2ccc(C)o2)nnn1-c1nonc1N,31*,2,4,7,8,
O=C(OCC#CCSc1nnc(-c2cccc3ccccc23)o1)c1ccc(OC(F)F)cc1,0,.,.,.,.,
CCCCCCCCCCCCCCCC(=O)OC[C@H](NC(=O)C(Cl)Cl)[C@H](O)c1ccc([N+](=O)[O-])cc1,5,.,.,.,.,
COc1ccc(C(=O)N=c2sc3ccccc3n2C)cc1OC,-9,-1,10,-8,.,
Cc1nc2ccc(F)cc2cc1C(=O)NCc1ccco1,-3,-2,3,6,.,
N#Cc1nc(-c2ccccc2Cl)oc1N1CCN(C(=O)c2ccco2)CC1,25*,2,-13,-4,3,
CC(=O)N1c2ccccc2S(=O)(=O)c2ccccc21,5,-1,3,2,.,
C#CCNC(=O)C[C@@H]1C(=O)N(CC=C)C2=CCCCC[C@]21C(=O)OC,2,.,.,.,.,
Cc1cccc(C)c1OC(=O)CSc1nnc(-c2ccccc2O)o1,29*,5,-2,2,26*,
SMILES,Rev-erbA mod,PG9 Ab binder,PKA-R2B act,PKA-R1A act,Rev-erbA confirm,others
CCCCc1nc2sc3c(SCCN(C)C)ncnc3c2c2c1CCC2,31*,0,7,3,47*,RORg DNA counter=>40
CCCCCCCc1nc2c(=O)n(C)c3ccccc3c2o1,10,1,-7,-9,.,
O=c1c2cnn(-c3ccccc3)c2nc(-c2cccs2)n1-c1ccc(Cl)cc1,23*,0,3,11,10,
Cc1ccc(CNC(=O)O[C@H]2CC[C@@]34CCCN3C(=O)CCC[C@H]4C2)o1,5,.,.,.,.,
O=c1c2ccccc2c(-c2ccccc2)nn1Cc1c(Cl)cccc1Cl,6,1,2,-2,.,
C#C[C@]1(OC(C)=O)CCC2C3CCC4=C/C(=N/O)CCC4C3CC[C@@]21CC (stereo not given in full),8,.,.,.,.,
CCOC(=O)N1CCC(NC(=O)c2cc(C)c3c(C)nn(-c4ccccc4)c3n2)CC1,19*,-1,1,-6,-13,
FC(F)(F)c1ccc(N2CCN(c3ncnc4c3nnn4Cc3ccccc3)CC2)nc1,21*,0,-10,6,3,
O=C(COc1ncnc2ccc(Br)cc12)NCc1ccco1,-6,1,11,7,.,
c1ccc(CSc2nc3ncncc3[nH]2)cc1,1,-1,-1,-3,.,
O=C(c1cc(-c2ccccc2)nc2ccccc12)N1CCOCC1,4,1,-14,2,.,
COc1ccc(CNC(=O)COC(=O)c2cc(-c3ccc(Cl)s3)nc3ccccc23)cc1,121*,6,1,3,61*,
CNC(=S)N(Cc1ccc(OC)cc1)Cc1cc2cc(C)ccc2[nH]c1=O,40*,0,.,.,25*,
CC(C(=O)N1CCc2ccccc21)N1CCN(S(=O)(=O)c2ccc(C(F)(F)F)cc2)CC1 (stereo not given),17*,0,11,-5,-3,
CC(C)c1nc2sc3c(SCC(N)=O)ncnc3c2c2c1CCC2,869*,-2,0,-3,711*,RORg DNA counter=>40
CCOC(=O)c1sc2nc(NC(=O)COc3ccccc3)sc2c1C,23*,0,-4,-14,14*,
COc1ccc(S[C@]2(C(=O)N(C)C)CC(=O)N[C@@H]2c2ccc(OC)cc2)cc1,-6,.,.,.,.,
CCOc1ccc(/C(O)=C2/C(=O)C(=O)N(CCOCCO)C2c2ccccc2)cc1 (stereo not given),6,6,2,3,.,
N#C/C(=C/c1ccc(N2CCCCC2)o1)C(=O)Nc1ccc(Cl)cc1,10,-10,-9,-6,.,
c1ccc(-c2nn(Cc3ncco3)c3ccccc23)cc1,1,.,.,.,.,
CCc1cc(-c2n[nH]c(C)c2-c2nc3ccccc3s2)c(O)cc1OCC(=O)NN,13*,1,2,-1,4,
Cc1cc(C(=O)NN)c2cc(Br)ccc2n1,-3,-2,12,1,.,
CCCCC/C=C/CCC(=O)N[C@H]1[C@H](Oc2c3cc4cc2Oc2ccc(cc2Cl)[C@@H](O[C@@H]2O[C@H](CO)[C@@H](O)[C@H](O)[C@H]2NC(C)=O)[C@@H]2NC(=O)[C@H](NC(=O)[C@@H]4NC(=O)[C@H]4NC(=O)C(Cc5ccc(c(Cl)c5)O3)NC(=O)[C@H](N)c3ccc(O)c(c3)Oc3cc(O)cc4c3)c3ccc(O)c(c3)-c3c(O[C@@H]4O[C@H](CO)[C@@H](O)[C@H](O)[C@@H]4O)cc(O)cc3[C@@H](C(=O)O)NC2=O)O[C@H](CO)[C@@H](O)[C@@H]1O,-4,.,.,.,.,
O=C(C1=C(O)C(=O)N(CCN2CCOCC2)C1c1cccc([N+](=O)[O-])c1)c1cc2ccccc2o1 (stereo not given),-7,-1,-2,-3,.,
N#Cc1c(-c2ccccc2)oc(=O)c2ccccc12,20*,0,3,5,-2,
